Inconclusive results are not listed. Activity calls are given as the source filed them. Calls come from the whole dose curve; as a rule, active = well fitted inhibition curve with a large enough effect; inconclusive = small, poorly fitted or top-dose-only effect; inactive = flat fitted curve, though single readings scatter.
Tests used:
Test in all cases: qHTS profiling for inhibitors of Plasmodium falciparum proliferation (AID 504749); note: nearly all actives have a fitted effect of over 60% in size
Conditions in all cases: P. falciparum in erythrocytes, SYBR Green DNA, 72 h; series mostly up to 28.7 µM
[1] = test system: AS120
Procedure, shortened: (§1)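 Fluorescence of SYBR Green-bound parasite DNA, read at 485/535 nm, served as the growth measure. Infected erythrocytes were cultured with compound 72 h; artemisinin (0.29 uM) and DMSO wells defined the normalization range.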

[2] = test system: ATS189
Procedure, shortened: as §1

[3] = test system: CP185
Procedure, shortened: as §1

[4] = test system: CP191
Procedure, shortened: as §1

[5] = test system: CP194
Procedure, shortened: as §1

[6] = test system: CP203
Procedure, shortened: as §1

[7] = test system: CP238
Procedure, shortened: as §1

[8] = test system: CP247
Procedure, shortened: as §1

[9] = test system: CP265
Procedure, shortened: as §1

[10] = test system: CP268
Procedure, shortened: as §1

[11] = test system: CP286
Procedure, shortened: as §1

[12] = test system: CP291
Procedure, shortened: as §1

[13] = test system: CP305
Procedure, shortened: as §1

[14] = test system: CP335
Procedure, shortened: as §1

[15] = test system: DFO2036
Procedure, shortened: as §1

[16] = test system: DIV30
Procedure, shortened: as §1

[17] = test system: ECU
Procedure, shortened: as §1

[18] = test system: PC26
Procedure, shortened: as §1

[19] = test system: TAB109
Procedure, shortened: as §1

[20] = test system: TAB113
Procedure, shortened: as §1

Measured: Potency

COC(=O)[C@@H]1[C@@H]2C[C@H]3c4[nH]c5ccccc5c4CCN3C[C@@H]2CC[C@@H]1O
inactive: all assays above

C[C@@H](C(=O)O)c1ccc(-c2ccccc2)c(F)c1
inactive: all assays above

Source: PubChem BioAssay (NCATS)
